The text below walks through data of ChEMBL document CHEMBL4513216, “Probing the Open Global Health Chemical Diversity Library for Multistage-Active Starting Points for Next-Generation Antimalarials” (ACS Infect Dis, 2020).

About 2,700 (4%) of roughly 68,000 compounds showed an effect of 50% or more. The sample as a whole holds a higher share of strong results than the screen did.

This assay relates to Plasmodium berghei. Nature of the assay: Screen against P. berghei liver stage (PbLuc), transformed with Luciferase, at 2uM. The format is functional, HepG2. The following applies: tested at 2 uM.
`O=C(O)CSc1nnc(-c2cn[nH]c2)n1-c1ccccc1Cl`: the INHIBITION is on record as 37.77%.
On to `CC(C)N1CCCC(C(=O)N2CCN(c3nsc4ccccc34)CC2)C1` (centres undefined), for which the INHIBITION came to -52.08%.
Regarding `Cc1cc2c(cc1Cl)C=CC1(CCN(CC(=O)N3CCCC3)CC1)O2`, the INHIBITION was -28%.
Then `CNc1nc(C)cc(NC2CCCN(C3Cc4ccccc4C3)C2)n1` (centres undefined), with 58.03%.
Then `CC1CCN(C(=O)CSCCN2CCOCC2)CC1`, with 8.64%.
`Cc1cc(C(=O)N(C)Cc2cccs2)nc(N2CCCCC2)n1`: the INHIBITION is listed as -14.24%.
Then `c1cc(CNCC2OCCc3cn(CC4CCOCC4)nc32)ccn1` (centres undefined), with -66.93%; and `N#Cc1ccc(SCCOCCO)c(Cl)c1`, with 53.63%.
Then `NC(=O)C1CCCN1c1cc(N2CCc3ccccc3C2)ncn1` (centres undefined), with -4.95%.
As for `O=C1CCCN1CCN1CCC(c2ccn[nH]2)CC1`, the INHIBITION is given as 33.26%.
As for `C=C(C)COCCNC(=O)C1CCCN1C(C)=O` (centres undefined), the INHIBITION is on record as 45.75%.
Take `CC(C)c1nn(C)c(N2CCOCC2)c1CNC(C)c1ccco1` (centres undefined): the INHIBITION is 53.98%.
Then `CC(C)Cc1cc(NC(=O)c2ccc3[nH]nnc3c2)n(C)n1`, with 50.61%; and `COc1cc(C2c3c(n[nH]c3C)N=C3COC(=O)C32)cc2c1OCO2` (centres undefined), with -41.64%.
The value for `CCNC(=O)[C@@H]1CCCN1[C@@H](C(=O)NC)c1ccccc1` was -11.34%; that for `O=C(CCc1nc2cc(Br)cnc2[nH]1)NCc1cccnc1` was 10.22%; that for `Cc1cc(C)nc(N2Cc3cnn(Cc4ccc(F)cc4)c3C2)n1` was -51.41%.
Then `Cc1cc2c(cc1NC(N)=O)OCO2`, with 23.3%; and `CC(c1nc(C2CC2)no1)N1CCN(Cc2nnc(C3CC3)o2)CC1` (centres undefined), with 49.01%; and `COc1cccc(-c2noc(C3CCN(Cc4ccccc4F)C3)n2)c1` (centres undefined), with 35.56%.
For the compound `CNc1cc(C2CCCN2C(=O)c2ccc3oc(=O)n(C)c3c2)ccn1` (centres undefined), the INHIBITION was 11.71%.
Consider `CN(C)C(=O)N1CCN(CCn2nc3ccccn3c2=O)CC1`, for which the INHIBITION is 50.32%.
For the compound `COc1cccc(CC(=O)N2CCc3ncnc(NCCO)c3CC2)c1`, the INHIBITION is 52.98%.
Then `Cc1ccnc(NC(=O)C2CCCO2)c1` (centres undefined), with 23.39%; and `O=C(CCOc1ccccc1)N1CCCC(n2cncn2)C1` (centres undefined), with 33.5%; and `CCN1CCCC1CNCc1cc2cc(OC)ccc2[nH]c1=O` (centres undefined), with 42.49%.
For `CN(C(=O)Cc1cccs1)C1CCN(c2ccccn2)CC1`, the INHIBITION was determined as 16.89%.
Turning to `CN1[C@H](Cn2cncn2)C[C@@H]2CN(Cc3cccc(C#N)c3)CC[C@@H]21`, the INHIBITION is 12.3%.
Consider `O=S(=O)(N1CCCCC1)N1CCC(Oc2cnccn2)CC1`, for which the INHIBITION is reported as 41.98%.
Turning to `COC(=O)[C@H](C)NC(=O)c1nc(C2CC2)n(-c2ccccc2Cl)n1`, the INHIBITION was 13.65%.
For the compound `Cc1c(C2CC(=O)Nc3c2cnn3C(C)C)cnn1C` (centres undefined), the INHIBITION was found to be -0.58%.
For `CC(C)CNC(=O)c1cccc(CN2CCc3c(ncn3C)C2)c1`, the INHIBITION worked out at 21.43%.
For the compound `O=C(NCc1ccoc1)Nc1cc(C(F)(F)F)c[nH]c1=O`, the INHIBITION is -7.02%.
On to `Cc1cc(N2CCN(C3CCSCC3)CC2)n2nc(C)c(C)c2n1`, for which the INHIBITION stood at 39.51%.
Regarding `CS(=O)(=O)Cc1nc(CN2CCCc3sccc3C2)cs1`, the INHIBITION is given as 38.67%.
As to `CNC(=O)c1cc2c(nc1N(C)C)CCN(c1ncccn1)CC2`, the INHIBITION is on record as -31.3%.
For `CCOCC1CN(Cc2cnn(C)c2)Cc2c1cnn2CC` (centres undefined), the INHIBITION was found to be -8.04%.
As for `CN(C)CCN1CC(C(=O)NCc2cn3cccnc3n2)CC1=O` (centres undefined), the INHIBITION is 11.37%.
Then `CCOCC(O)CN1CCN(C(=O)c2ccc(OC)cc2)CC1` (centres undefined), with 2.8%; and `N#Cc1cccc(CNC(=O)NC2CCN(CC(F)F)CC2)c1`, with 67.51%; and `CC[C@@H]1N(CC2CC2)CCC[C@]12CCC(=O)N2`, with 10.49%.
As to `CC(O)C1CCN(C(=O)Nc2nc(-c3ccccc3)ns2)CC1` (centres undefined), the INHIBITION is on record as -65.84%.
For the compound `CC(C)N1CCN(C(=O)Cc2csc(-c3ccco3)n2)CC1`, the INHIBITION is given as 28.18%.
Regarding `Cc1ccc(CN2CCCn3c(nc(Cn4ccnc4)cc3=O)C2)o1`, the INHIBITION was determined as 33.97%.
As for `CCC(NC(=O)c1ccc2[nH]ccc2c1)C(=O)N1CCOCC1` (centres undefined), the INHIBITION is recorded as 5.98%.
Regarding `CN(Cc1cc(C(C)(C)C)n[nH]1)Cc1c[nH]nc1-c1ccc(F)cc1`, the INHIBITION worked out at 50.31%.
Consider `CN1CCN(Cc2nnc(C3CCN(C4CCCCC4)CC3)n2C)CC1`, for which the INHIBITION was found to be 26.81%.
Consider `Cc1cc(Cn2cc(C#N)c(=O)c3ccccc32)no1`, for which the INHIBITION is reported as -0.45%.
As to `O=C(CCc1ccsc1)Nc1ccnn1C1CCS(=O)(=O)C1` (centres undefined), the INHIBITION was -38.89%.
Then `CC1(C)Cc2nc(C(C)(C)C)ncc2C(NC(=O)CN)C1` (centres undefined), with 21.28%.
For the compound `CC(C)(CO)CCCNC(=O)NC1(c2cccc(F)c2)CC1`, the INHIBITION is listed as 57.16%.
The value for `CCC(C(=O)NCC1=CCCN(C)C1)c1ccccc1` (centres undefined) was -52.88%; that for `COC[C@@]12CCO[C@@H]1CCN(C(=O)Cc1ccccc1C)C2` was 54.56%.
Then `Cc1noc(C)c1CN1CCc2ncnc(-c3ccc(F)cc3)c2CC1`, with 49.45%; and `COc1nc2c(cc1C(=O)NCCCc1nnc(N)s1)CCC2`, with 38.32%; and `CCn1ncc(CN2CCN(C(=O)Cn3cc(Br)c(C)n3)CC2)c1C`, with -22.24%.
For the compound `CCc1nc(C(=O)N2CCN(CC)CC2)nn1-c1ccccc1Cl`, the INHIBITION is 13.24%.
Then `O=C(c1ccc2c(c1)COC2)N1CCCC(n2cncn2)C1` (centres undefined), with -45.72%.
As to `Cc1nccn1CCCn1cncc1-c1ccc2c(c1)CCC(C)N2C` (centres undefined), the INHIBITION stood at 12.29%.
On to `COC1CCN(S(=O)(=O)N2CCCC2c2ccco2)CC1` (centres undefined), for which the INHIBITION is on record as 36.28%.
As to `CC(=O)N1CCN(C(=O)CN2CCc3c(ncn3C3CC3)C2)CC1`, the INHIBITION is 37.52%.
Take `Cc1cnc(C)c(N2C[C@H]3OC(=O)N(C4CCCC4)[C@H]3C2)n1`: the INHIBITION was 12.59%.
For the compound `COc1cc2c(cc1-c1nc3c(cnn3C)[nH]1)OCO2`, the INHIBITION is recorded as 21.97%.
As to `Cn1ncc2c(=O)[nH]c(CN(Cc3ccco3)C3CC3)nc21`, the INHIBITION is recorded as 5.09%.
Then `CCCS(=O)(=O)N1CCC2(CCN(Cc3cccc(F)c3)C2=O)C1` (centres undefined), with -25.61%; and `COCCN1CCN(Cc2noc(C3CC3)n2)CC1C` (centres undefined), with 53.03%; and `O=C(NCCc1cc(F)ccc1F)NCC(O)C1CC1` (centres undefined), with 30.69%.
In the case of `CCc1cc(NCCNc2ccncc2C)n2nc(C)c(C)c2n1`, the INHIBITION amounted to -7.77%.
On to `FC(F)(F)c1cccc(OC2CCN(Cc3c[nH]cn3)CC2)c1`, for which the INHIBITION worked out at -6.65%.
Then `CNC(=O)c1ccc(C(=O)N2CCCCC2Cn2cc(C)cn2)cn1` (centres undefined), with 61.96%; and `CSCCCN1C(=O)CC[C@H]2CN(Cc3ncc[nH]3)CC[C@H]21`, with 27.5%.
On to `CNC(=O)c1cccc(NC(=O)NC(C)c2cc(C)oc2C)c1C` (centres undefined), for which the INHIBITION is listed as 57.75%.
In the case of `O=c1c(S(=O)(=O)N2CCCCC2)cccn1Cc1ccccc1Cl`, the INHIBITION came to -10.16%.
Take `CN(CCO)C1CCN(c2ncc3c(n2)CCN3c2ccccc2)CC1`: the INHIBITION is 15.84%.
As for `Cc1ccc(-c2cn(C3CCN(C(=O)[C@H]4CCCO4)CC3)nn2)cc1`, the INHIBITION turned out to be 74.44%.
As for `Nc1c(N2CCOCC2)ncnc1N1CCOCC1`, the INHIBITION is on record as -18.65%.
Take `CN1C(=O)[C@@H]2CC[C@H]1CN(c1ncnc3ccsc13)C2`: the INHIBITION is reported as 14.82%.
`O=C(NCc1ccc(Cl)s1)c1cc(CN2CCCC(O)C2)on1` (centres undefined): the INHIBITION was 4.38%.
Turning to `CC(C)c1nnc2ccc(N3CCC(C(=O)O)CC3)nn12`, the INHIBITION was 16.54%.
For `COc1ccc(N(C)C(=O)C2CN(C)CCO2)cc1F` (centres undefined), the INHIBITION was 71.05%.
Then `Cc1ccc(C(O)CNC(=O)NCc2c(C)cc(C)[nH]c2=O)cc1` (centres undefined), with -11.2%; and `COc1cc(C)c(C(C)NC(=O)Nc2nnc(C)s2)cc1OC` (centres undefined), with 39.48%; and `Cc1cc(-c2nnn(CCC(N)=O)n2)ccc1F`, with 5%.
Then `O=C(Cc1ccc(F)cc1)NCCNCc1cccc(O)c1`, with -49.9%; and `CC(C)c1cc(NC(CO)CO)n2nccc2n1`, with 20.14%; and `Cc1ccnc(C2CCN(C(=O)CCn3ncc4ccccc43)C2)n1` (centres undefined), with 72.83%.
Regarding `O=C(c1ccc(-c2nc[nH]n2)cc1)N1CC[C@H](CO)[C@@H](O)C1`, the INHIBITION stood at -94.13%.
With `Cc1nc(C)c(C(=O)NCCNC(=O)Cc2cccc(F)c2)s1`, the INHIBITION was found to be 30.91%.
Consider `CN(C(=O)CCC(F)(F)F)c1cccc2ncccc12`, for which the INHIBITION worked out at 59.67%.
`COc1ccnc(N2CCC(OCCN3CCCCC3)C2)n1` (centres undefined): the INHIBITION is recorded as -53.64%.
For the compound `CC(=O)N1CCN(c2nc3c(cnn3C(C)(C)C)c(=O)[nH]2)CC1`, the INHIBITION came out at -12.08%.
On to `Cc1nc(-c2nnc[nH]2)sc1C(=O)N1CCCC1c1ccsc1` (centres undefined), for which the INHIBITION amounted to -26.81%.
As to `Cc1n[nH]c2c1C(c1cnn(C)c1)SCC(=O)N2` (centres undefined), the INHIBITION worked out at 73.96%.
The value for `Cc1nc2ccc(Cl)cn2c1CN1CCN(S(=O)(=O)N2CCCC2)CC1` was -21.9%; that for `O=C(Cc1cnccn1)N1C[C@@H]2CC[C@H]1CN(Cc1cscn1)C2` was -41.49%.
`CCC(CC)NC(=O)c1ccc2c(c1)C(c1nc[nH]n1)CN2S(C)(=O)=O` (centres undefined): the INHIBITION stood at 36.34%.
`Cc1ccc(C(=O)N2CCC(Oc3ccc(C)c(C)c3)CC2)c(=O)[nH]1`: the INHIBITION came to -37.2%.
As to `COCC1CN(C(=O)Cc2ccccn2)Cc2ncnn2C1` (centres undefined), the INHIBITION is listed as -54.16%.
For the compound `COCCN(C)Cc1cc(Cl)ccc1OCC(O)CN1CCCCCC1` (centres undefined), the INHIBITION is -55.56%.
Turning to `CN(C(=O)c1cccn1C)C1CCC(NC(=O)OC(C)(C)C)CC1` (centres undefined), the INHIBITION was found to be 62.51%.
The value for `CC(=O)N[C@H]1CCO[C@@H](c2cccc(NC(=O)Cc3ccccc3)c2)C1` was 0.93%; that for `COc1cccc(CNC(=O)CN2CCCC(Cn3cncn3)C2)c1` (centres undefined) was -0.76%.
With `CCc1noc(CN2CCCC(Cn3nc(C)nc3C)C2)n1` (centres undefined), the INHIBITION is given as 21.39%.
On to `CCCc1cc(=O)[nH]c(-c2ccccc2CN(C)CCC(C)C)n1`, for which the INHIBITION is reported as -4.05%.
